Data as given in the supplement of paper PMC4466236.
Whole data set: some 33,000 sequences, median “E-score (dimensionless, -0.5 to 0.5)” near -0.058, cut for the highest 2% near 0.35. Shown is part of a subset that was picked to be rich in the highest values.

Tested on: MvaT
Test: PBM 8-mer E-score (mean of HK and ME arrays) (E-score (dimensionless, -0.5 to 0.5)); higher = stronger relative binding preference
Summary of the method: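 Full-length P. aeruginosa MvaT carrying an N-terminal glutathione S-transferase tag was tested by protein binding microarray following a previously described protocol. Two universal double-stranded 60-mer arrays, ME and HK, were used, each with a constant 25-mer primer region and a variable 35-mer region covering all 8-mers. The rank-based E-score is the mean of the two arrays, parsed with a custom script. Its range runs from -0.5 to 0.5 for each 8-mer.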

Row | Sequence | PBM 8-mer E-score
1 | CATATACG | 0.143
2 | AGTAAATC | 0.0898
3 | ACTTAAAG | 0.159
4 | AAATACCG | 0.271
5 | ATACAAAA | 0.304
6 | ATCCAAAA | 0.1
7 | CTTTTTAA | 0.213
8 | AGTTAATG | 0.271
9 | TCATGTAA | 0.119
10 | AGACCAAG | -0.0618
11 | CATAAGAA | 0.126
12 | ACTAAAAA | 0.193
13 | AATATACA | 0.413
14 | GATTAAAA | 0.217
15 | TGCCGGCA | -0.0619
16 | GCTCTTGA | -0.154
17 | CGTATTAA | 0.35
18 | GCATATAA | 0.374
19 | GAATAAGC | 0.194
20 | CGTATATC | 0.143
21 | AGTATTAA | 0.328
22 | ATATAAAC | 0.433
23 | AAGAGTGA | 0.00575
24 | AATAACCC | 0.226
25 | AATAAAGC | 0.292

Row | Sequence | PBM 8-mer E-score
26 | ATTTTAAA | 0.383
27 | ATAACATC | 0.302
28 | CCACGACA | 0.011
29 | CGACAACA | 0.0714
30 | AACGGACA | -0.037
31 | CACGTGCA | -0.0519
32 | AAATAGTG | 0.136
33 | GTAACTCA | 0.116
34 | GAGGAATC | -0.0683
35 | ATAATCTA | 0.344
36 | ATAAATAT | 0.44
37 | CTTTATTA | 0.402
38 | AAATTTCT | 0.148
39 | GGTTGATA | 0.124
40 | GTATATAC | 0.41
41 | GGGTAGCA | -0.213
42 | GAAGTTTA | 0.304
43 | GAGATCGC | -0.123
44 | GGGCTCCA | -0.168
45 | CTGAATTA | 0.266
46 | GGCCCACC | -0.28
47 | GTAAATAC | 0.228
48 | AACTTAAA | 0.352
49 | TAATTAGA | 0.353
50 | ACCCGTTG | -0.195

Row | Sequence | PBM 8-mer E-score
51 | CGTGAAGC | -0.218
52 | AGTTTTAG | 0.162
53 | AATCTCGG | 0.0949
54 | ATATAACG | 0.406
55 | CCGACACG | -0.209
56 | CACATTAA | 0.305
57 | CTCCGGTA | -0.227
58 | CTATATAG | 0.388
59 | TATAATGA | 0.373
60 | CACCAGCC | -0.0802
61 | TAAAGGAA | 0.0516
62 | AATTATGT | 0.366
63 | ATATTACG | 0.299
64 | TACCATAA | 0.271
65 | AACAACTA | 0.335
66 | AAGATATG | 0.136
67 | AATTGGTG | 0.0491
68 | AGGGGAGA | -0.145
69 | CAACATTA | 0.293
70 | AGCGCAAA | 0.162
71 | CACTCGTC | -0.185
72 | ATTATGTC | 0.305
73 | CGGGCCAA | -0.118
74 | CCGGTGAA | -0.0479
75 | TTATTGAA | 0.279

Row | Sequence | PBM 8-mer E-score
76 | CGAATATA | 0.355
77 | AGTAGGAT | -0.047
78 | TAATAAGA | 0.375
79 | ACATATGG | 0.145
80 | ATAAATCA | 0.295
81 | AACTAATA | 0.323
82 | GGAGCCAC | -0.325
83 | GGGATTAA | 0.144
84 | AAAATTTA | 0.311
85 | AAAACATA | 0.354
86 | CAGAAAGA | 0.0379
87 | AACTATTA | 0.399
88 | GATTTAGA | 0.0137
89 | AAATACAT | 0.33
90 | AAATAGTT | 0.351
91 | AGATAACC | -0.021
92 | ATAACTAA | 0.32
93 | AAGACAGC | 0.081
94 | GCTCTCGA | -0.0844
95 | CCGCCGGC | -0.321
96 | CGCGCATA | 0.113
97 | ATATATTG | 0.446
98 | TCACGCAA | -0.124
99 | CTAGCCTA | -0.138
100 | GTTATAGA | 0.222

Row | Sequence | PBM 8-mer E-score
101 | CTACCTAC | -0.00994
102 | AGACGCGA | 0.0502
103 | CATCCTTA | 0.0793
104 | TCATCGAA | -0.15
105 | ATTAATAC | 0.41
106 | ATATTGTA | 0.376
107 | CACTTATA | 0.326
108 | CGGAGTAC | -0.128
109 | GAAAATTA | 0.304
110 | ATTTATAC | 0.383
111 | GTTATTTA | 0.395
112 | CGAAATAA | 0.374
113 | AGTTATAC | 0.393
114 | ATTCCGGA | 0.138
115 | ATTAAGAA | 0.282
116 | CTCTATAC | 0.00646
117 | AGGTGGGC | -0.177
118 | TACTATCA | 0.276
119 | AATTGTTA | 0.377
120 | GTAGTGTA | 0.0767
121 | ACATAACG | 0.183
122 | CAGCCCTG | -0.254
123 | ATGTCGAC | 0.0419
124 | CACCCAGA | -0.158
125 | GATATATA | 0.469

Row | Sequence | PBM 8-mer E-score
126 | CTTCTTTC | 0.015
127 | CTATAATA | 0.42
128 | TAGGAAGA | 0.048
129 | ACAACCTG | -0.038
130 | CGTTAATA | 0.31
131 | AGAGTTCG | 0.00443
132 | CAGTAGCA | 0.0532
133 | AACTCTGC | 0.143
134 | TATCTGAA | 0.238
135 | AACTATAG | 0.236
136 | ACTTTAAC | 0.326
137 | AAATCTAC | -0.0273
138 | AAACAATT | 0.346
139 | CAGTTTAA | 0.26
140 | CCTGCTCC | -0.302
141 | CTGTTATC | 0.0487
142 | AGTATAAT | 0.336
143 | ATTATAGA | 0.331
144 | CATTTATA | 0.347
145 | GAGTTTAA | 0.235
146 | GTCGATCA | -0.174
147 | CACAGACG | -0.11
148 | AGCGCGAT | -0.196
149 | ATAATACC | 0.333
150 | TACTATAA | 0.387

Row | Sequence | PBM 8-mer E-score
151 | CCGCACGG | -0.212
152 | ACAGCATA | 0.147
153 | CGCAAGTA | 0.195
154 | ACGGTAAT | 0.18
155 | CCATATAA | 0.343
156 | AATATGCA | 0.264
157 | ATAAATGA | 0.316
158 | TTAAGTAA | 0.328
159 | ATTTTAAG | 0.225
160 | GCAGTTCC | -0.18
161 | AATTTACA | 0.269
162 | GCTTAATA | 0.352
163 | GACCACCC | -0.296
164 | TAACATAA | 0.303
165 | GGTAATTA | 0.286
166 | AATGTTAG | 0.209
167 | AGTTAATA | 0.406
168 | CTTTTATA | 0.31
169 | GCGATTCC | -0.0999
170 | ATTATACA | 0.388
171 | AATATTCG | 0.326
172 | CGTTATCA | 0.111
173 | CATATTAG | 0.305
174 | ACAGATAA | 0.287
175 | TATCAATA | 0.365

Row | Sequence | PBM 8-mer E-score
176 | AACTTTAC | 0.275
177 | GCCGCTGA | -0.231
178 | CAAATGTA | 0.0762
179 | AATTCTGG | 0.076
180 | AAAACATT | 0.225
181 | AATACACG | 0.159
182 | GCTCGCAA | -0.107
183 | ATCAGTGA | -0.0827
184 | AAATGACT | 0.114
185 | CAATATTA | 0.373
186 | ATTAATTC | 0.415
187 | ATAAACAT | 0.342
188 | AACTAATG | 0.312
189 | CCCGGTTA | 0.00633
190 | ACGGCAAC | -0.107
191 | CCACCTCG | -0.129
192 | TGTTAAAA | 0.25
193 | CATAATAC | 0.327
194 | TTTTAAAA | 0.409
195 | CCTAATTA | 0.358
196 | AATAAACT | 0.293
197 | ACCTATAA | 0.208
198 | AATTCGAC | -0.053
199 | GATAATCA | 0.176
200 | GATATAAA | 0.344

Row | Sequence | PBM 8-mer E-score
201 | CACCGGTG | -0.153
202 | GACCAACC | -0.0441
203 | AGGAATGG | -0.0828
204 | CACATATG | 0.196
205 | CACGCATC | -0.154
206 | ATATCGTA | 0.207
207 | ACGTTAGC | -0.113
208 | CTTTAATC | 0.141
209 | ACAAATTG | 0.137
210 | AAAATCAA | 0.18
211 | AAAAAGTT | 0.357
212 | AGTATTAC | 0.306
213 | CATAATAG | 0.318
214 | AATATCAA | 0.338
215 | AAATTGTA | 0.267
216 | CGGTCCGA | -0.24
217 | ACACCGGC | -0.133
218 | ATCCGTTC | -0.0995
219 | CAATCAGC | -0.0173
